# ± gives the standard deviation.
# Test system: EfPiwi piRISC loaded with L1MC piRNA (26 nt)
# Assay: pre-steady-state target cleavage rate (min^-1); auxiliary factor: none (no Gtsf1); guide: L1MC piRNA 5'p-UAACUAAAUACUAUGCAAGCUGUAGG; MIWI and MILI are mouse PIWI proteins and EfPiwi is from a freshwater sponge; tags in brackets are library labels; higher = faster piRNA-guided slicing of the target
# Description: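 Cleave-'n-Seq: a library of target RNAs (target site in constant flanks) at […] was incubated with 1 nM active freshwater sponge Ephydatia fluviatilis Piwi piRISC (synthetic 5'-monophosphorylated piRNA guide) with or without 500 nM EmGtsf1 at 33 °C for 1 min to 16 h. Uncleaved targets were sequenced and the pooled three trials fitted to a burst-and-steady-state model to give the pre-steady-state cleavage rate (min^-1). Sequence is the target site only. Fits with R² ≤ 0 are excluded.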
row,Sequence,pre-steady-state target cleavage rate
1,UCCUGGAUGAGCUUGCAUAGUAUGUAGUUA,0.00616 ± 0.0049
2,UCCUGGAUGUCCAUGCAUAGUAUUUAGAUA,< 0.0001
3,UCCUGCUACAGCUUGCAUACAUUUUAGUAA,< 0.0001
4,UCCUCCUACAGGAAGCAUAGUAUUUACAAA,< 0.0001
5,UCCUGGAUGUCGAAGCAUAGGAUUUAGUUA,< 0.0001
6,UCCUGGAUGUCCUUGCUAAGUAUUUAGUUA,< 0.0001
7,UCCUGGAUGUCGAACCCUAGUAUUUAGUUA,< 0.0001
8,UCCUGGAAGAGCUUGCUUAGUAUUUAGUUA,0.00878 ± 0.005
9,UCCUGGAUGUCGAUGCAUAGAAAUUAGUUA,< 0.0001
10,UCCUGGAUGUCGUUGCAUAGUUUUAGUUA,< 0.0001
11,UCCUGGAUGUCGAACGUAUGUAUAUUAGUUA,< 0.0001
12,UCCUGCUACAGCUUCGUUAGUAUUUUCAAA,< 0.0001
13,UCCUGGAUGUCGAUGCAUUGUAUUAAGUUA,< 0.0001
14,UCCUGGAUGAGCUUGCAUAGUUUUUAGAUA,< 0.0001
15,UCCUGCUACAGCUUGCAUAUGUAUUUAGUUA,< 0.0001
16,UCCUGGAUGUCGAACGUAUCUAUUUAAUUA,< 0.0001
17,UCCUCCUACAGCUUGCAUAGGAUUUAGUUA,0.00638 ± 0.0035
18,UCCUGGAUCAGCUUGCAUAGUAUUUUAGUUA,0.0111 ± 0.0065
19,UCCUCCUACAGCUUCGUUAGUAUUUAGAAA,< 0.0001
20,UCCUGGAUGUCGAACGUAUGAUUUAGUUA,< 0.0001

row,Sequence,pre-steady-state target cleavage rate
1,UCCUGGAUGUCGAACGAAAGUUUUUAGUUA,< 0.0001
2,UCCUGGAUGUCCAUGCAUAGUAUAUAGUUA,< 0.0001
3,UCCUGGAUCAGCUUGCAUAGUAUAUAGUUA,0.0117 ± 0.0058
4,UCCUGGAUGUCGAACGUAAGUAUUUAUUA,< 0.0001
5,UCCUGGAUGUCGAACGAUACUAUUUAGAUA,< 0.0001
6,UCCUGGAUGUCCAUGCAUAGUAUUAAGUUA,< 0.0001
7,UCCUGGUACAGCUUGGUAAGUAUUUACAAA,< 0.0001
8,UCCUGGAUGUCGUUGCAUAGUAUAAUGUUA,< 0.0001
9,UCCUGGAUGUCGAACGAAGUAUUUAGUUA,< 0.0001
10,UCCUGGAUGUCGAACGUUAGUUUAUAGUUA,< 0.0001
11,UCCUGGAUGUCGUUGCAUAGUAUUUUCAAA [g6:g18:cont:t1A],< 0.0001
12,UCCUGGAUGUCGAAGCAUAGUAUUUUGAUA,< 0.0001
13,UCCUGGAUCAGCUUGCAUUGUAUAUAGUUA,< 0.0001
14,UCCUGGAUGUCGAUGCAUAGUAUUUACAAA,< 0.0001
15,UCCUGGAUGUCGAAGAAUAGUAUUUAGUUA,< 0.0001
16,UCCUGGAUGUGCUUGCAUACAUUUUAGUAA,< 0.0001
17,UCCUGGAUGUCGAAGCAUAGUUUUUACUUA,< 0.0001
18,UCCUGGAUGUCGAACGUUAGUCAUUUAGUUA,< 0.0001
19,UCCUGGAUGUCGAAGGAUAGUAUUAAGUUA,< 0.0001
20,UCCUGGAUCAGCUUGCAUAGUAUUAUAGUUA,0.00759 ± 0.0041

# — the supplement of paper PMC10338343
